Bioassay records (PubChem BioAssay)
This is a sample that favours compounds with a hit; in the whole collection about 8% have one here.
HCV inhibitor: blocks hepatitis C virus | Huh7.5.1 HCVcc-Cre infection, luciferase reporter, 44 h | Potency, µM (highest dose often 41.8 µM), hits mostly inhibitors | 340,000 compounds, 3.4% hits | AID 651820; active means well fitted inhibition curve with a large enough effect; inconclusive means small, poorly fitted or top-dose-only effect, or another doubt; inactive means no such curve, though single readings can be large or run the other way
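Cells (1,000/well) were plated 4 h before compound, then infected with HCVcc-Cre virus (~0.5 moi). After 44 h further culture, infection was read as luciferase luminescence following a 15 min substrate incubation at room temperature.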
FMDV inh: antivirals against foot and mouth disease virus; FMDV antiviral cell-based qHTS; Potency, µM (series often up to 57.9 µM), most hits filed as inhibitors; 410,000 compounds, 1.2% hits; AID 1159524; calls by dose curve; tested in HEK293T cells; further: read-out not given here; nearly all actives have a fitted effect of over 45% in size
SARS PLP yeast: inhibitors of SARS-CoV papain-like protease in yeast | Potency, µM (titrated, usually from 32.9 µM), usual class: activators | AID 485353 | S. cerevisiae expressing SARS-CoV PLpro, growth rescue | 330,000 compounds, 0.19% hits; calls by dose curve; further: nearly all actives have a fitted effect of over 55% in size
MARV entry inh: inhibitors of Marburg virus binding or cell entry; 300,000 compounds, 1.8% hits; Marburg virus pseudotyped entry inhibition, cell reporter; Potency, µM (highest dose often 37.8 µM), most hits filed as inhibitors; calls by dose curve; tested in HEK293 cells
LASV entry inh: Lassa virus entry inhibition; Lassa virus pseudotype entry inhibition, cell reporter; Potency, µM (top dose mostly 37.9 µM), usual class: inhibitors; 300,000 compounds, 1.2% hits; calls by dose curve; tested in HEK293 cells; further: nearly all actives have a fitted effect of over 50% in size
HCMV antiviral: inhibitors of human cytomegalovirus | activity change, negative = inhibition, % at 57.5 µM | 410,000 compounds, 4.5% hits | HFF cells, HCMV-luciferase reporter, 72 h; active compounds read low; in the data active means activity change below about -60%; inconclusive means no clear call, values can overlap the other calls; inactive means above about -39%
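Human foreskin fibroblasts infected with luciferase-reporter HCMV at MOI 1 PFU/cell, compounds at two doses. Luciferase measured 72 h post infection; normalized to buffer-only basal and Salinomycin (10uM) controls.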
Hits are given with their value; n = inactive; u = inconclusive; x = not tested or not shown; + = active, no number; [ ] = dose if it differs, or a comment.

SMILES | HCV inhibitor | FMDV inh | SARS PLP yeast | MARV entry inh | LASV entry inh | HCMV antiviral
Fc1ccc(CN2CCN(c3ncnc4scc(-c5ccccc5)c34)CC2)cc1 | u | u | n | x | x | -74
CN(C)CCCN(C(=O)C1=COCCO1)c1nc2ccc(Br)cc2s1 | 13µM | n | n | u | n | n
O=C(Cc1ccccc1)Nc1ccccc1C(=O)N1CCCCC1 | n | n | n | x | x | n
CCOc1ccc(NC(=O)CC2C(=O)N(c3cccc(C)c3)C(=O)N2Cc2cccnc2)cc1 (centres undefined) | x | n | x | x | n | n
CCC(=O)N1CCCc2cc(S(=O)(=O)N3CCN(c4ccccc4F)CC3)ccc21 | 13µM | u | n | x | x | u
CCOc1ccc(-n2cc(-c3ccccc3)c3c(N4CCC(C)CC4)ncnc32)cc1 | x | n | x | x | n | -63
CCOC(=O)[C@@]1([C@@H](NC(=O)OC)c2ccccc2)CCCC1=O | x | x | x | n | x | x
CC(C)NC(=O)[C@H](CSCc1ccccc1)N1Cc2ccccc2C1=O | n | n | n | n | n | n
O=C([O-])c1cc(-c2ccccc2)cc(-c2ccccc2)[n+]1CCc1ccc(Cl)cc1 | n | 35µM | x | x | x | -80
CCn1nc(C)c2c(-c3ccccc3)cc(=O)n(C(C)C(=O)NCc3ccc(C)cc3)c21 (centres undefined) | x | n | x | x | u | n
Cc1ccccc1CNC(=O)CCSCc1cnn(-c2ccccc2)c1-n1cccc1 | x | n | x | n | n | u
Cc1ccc(-n2nnc3c(=O)n(Cc4ccccc4C)cnc32)cc1 | n | n | n | x | x | n
CC(=O)N1CCc2cc(S(=O)(=O)N3c4ccccc4CC3C)ccc21 (centres undefined) | u | x | n | u | u | -77
COc1ccc(NC(=S)N(CCN2CCOCC2)C2CCN(C(C)=O)CC2)cc1Cl | n | n | n | n | n | u
CN1c2ccccc2N(C)C1(C)c1ccccc1 | n | n | n | u | u | -92.8
O=C(CN1C(=O)COc2ccccc21)NCCc1ccc(Cl)cc1 | x | n | x | x | n | n
Cc1ccc(-n2ncc(C(=O)NC3CCN(Cc4ccccc4)CC3)c2C2CCN(C(=O)OC(C)(C)C)CC2)cc1C | x | n | x | x | u | u
CCOC1=C2[C@H](c3ccccc3)N(S(=O)(=O)c3ccc(C)cc3)C(C(C)(C)C)[C@H]2C(C#N)(C#N)C(C#N)(C#N)C1 (some centres undefined) | x | u | x | x | x | -100
CCN(CC)C(=O)CSc1nc2c(sc(=S)n2-c2ccccc2)c(=O)n1Cc1ccco1 | 10µM | u | n | 9.2µM | u | -67
O=C(Nc1ncccn1)c1cccc(Cl)c1 | n | n | x | x | x | n
O=C(NNC(=O)c1ccc(NC(=O)c2ccccc2)cc1)Nc1ccccc1 | n | n | n | x | x | -61.8
COc1ccccc1C(=O)Nc1nnc(SCc2cc(=O)c3ccccc3[nH]2)s1 | x | 22µM | x | x | n | n
COc1cccc(CNc2ncnc3onc(C)c23)c1 | x | u | x | x | n | n
O=C(CN1C(=O)c2ccccc2S1(=O)=O)c1ccc2c(c1)OCCO2 | n | 3.5µM | n | x | x | -98
CC(C)n1ncc2c(C(=O)Nc3cccc(S(=O)(=O)N(C)C)c3)cc(C3CC3)nc21 | u | u | n | u | u | n
SMILES | HCV inhibitor | FMDV inh | SARS PLP yeast | MARV entry inh | LASV entry inh | HCMV antiviral
Cc1ccc(-n2c(C)cc(/C=N/NC(=O)c3ccc(CN4CCOCC4)cc3)c2C)cc1 | 10µM | u | n | n | n | u
CCOC(CNC(=O)CN1C(=O)COc2ccc(S(=O)(=O)N3CCOCC3)cc21)OCC | n | n | n | x | x | +
Cc1cccc2c1N[C@H](/C=C/C(=O)OC(C)(C)C)C2 | x | x | x | x | x | n
Cc1ccc(N2CC(NC(=O)C3CCCC3)CC2=O)cc1 (centres undefined) | x | n | x | x | n | n
COc1ccc(C)cc1NC(=O)C1CCCN(S(=O)(=O)c2cnc[nH]2)C1 (centres undefined) | n | n | n | x | x | -61
COc1ccc(Sc2nc(-c3ccccn3)ncc2OC)cc1 | u | n | n | 16µM | 21µM | u
CCOC(=O)c1cc(OC(=O)c2ccc(C)cc2)n(-c2ccccc2)n1 | x | n | x | n | n | n
CC(=O)C(=Cc1ccc(Cl)cc1)C(=O)c1ccccc1 | x | 28µM | x | x | x | n
Cc1cc(Cl)ccc1NC(=O)CS(=O)(=O)c1cccc2nsnc12 | x | n | x | x | u | n
CC(C)C[C@@H](CN1CCCC1CN1C(=S)NC[C@@H]1Cc1ccc(O)cc1)N1C[C@H](Cc2ccccc2)N(CC2CCCCC2)C1=S (some centres undefined) | 22.4µM | u | x | x | x | -70.5
FC(F)(F)c1cc(CCN2CCNC[C@@H]2CC2CCCCC2)cc(C(F)(F)F)c1 | u | n | n | x | x | -98.5
COc1ccc(NC(=O)COc2cc(C)cc(C)c2)cc1S(=O)(=O)N1CCCCC1 | 3.98µM | n | n | u | u | n
COc1cc(OC)c(NC(=O)C(C)n2c(=O)cc(-c3ccccc3)c3c(C)nn(C)c32)cc1Cl (centres undefined) | x | n | x | x | n | n
O=C(/C=C/NNC(=O)c1ccccc1)c1ccc([N+](=O)[O-])cc1 | 3.5µM | n | n | u | x | -98
Cc1cccc(-c2cc3nc(C)cc(NCCCN(C)C)n3n2)c1 | 2.5µM | n | n | u | u | n
CC(C)NC(=O)Cn1cc(C(=O)c2ccccc2)c2ccccc21 | n | n | n | x | x | n
c1ccc2nc(OCCN3CC3)ccc2c1 | u | n | n | u | u | -64
CCCCN1C(N)=NC[C@@H]1Cc1ccc(O)cc1 | n | n | n | x | x | n
Cc1ccc(S(=O)(=O)CC(=O)Nc2sc3c(c2C#N)CCCC3)cc1 | x | n | x | x | n | n
COc1cc(/C=N/NC(N)=S)cc(Br)c1OCc1ccccc1F | 8.9µM | u | n | u | u | u
CCOC(=O)c1ccc(NC(=O)CN2C(=O)c3cccnc3Sc3ccccc32)cc1 | x | n | x | x | n | n
COc1cnc(-c2ccccc2)[nH]c1=O | n | n | n | n | n | n
Cc1cc(NC(=O)N2CCC(CN3CCOCC3)CC2)ccc1Br | x | n | x | x | u | n
Cc1oc(-c2ccc(Cl)cc2)nc1CSc1nnc(C)n2c1cc1sccc12 | x | n | x | x | n | n
COCC(=O)Nc1cc(C(=O)N2CC3(C)CC2CC(C)(C)C3)c2c(c1)nc(-c1ccncc1)n2C (centres undefined) | x | n | x | x | x | x
COc1cccc2c1C1COC3C4CC(C(=O)O)C(C(C2)N13)N4C (centres undefined) | u | n | x | u | u | -96
CN(Cc1ccccc1)C(=O)c1cccc(NC(=O)Cc2ccc(NC(=O)C3CCN(C(=O)c4ccccc4)CC3)cc2)c1 | n[8.37 µM] | n | x | x | x | n
